Screening data deposited in PubChem by The Scripps Research Institute Molecular Screening Center.
An excerpt weighted towards active compounds, which were near 3.5% of everything screened.
FBW7 act = human FBW7 E3 ligase activation, primary screen; AID 1259310; normalized activity (activation), % at 26.1 µM; 650,000 tested, 0.13% active; Q969H0; AlphaScreen FBW7–phospho-cyclin E peptide binding, activator screen; in the data active = normalized activity above about 1.9%;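 also: purified mutant Fbw7 with reduced substrate affinity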
TEAD-YAP block = TEAD-YAP interaction inhibition. 640,000 tested, 1.4% active. inhibition, % at 9.12 µM. AID 1259422. HEK-TIYL cells, TEAD-Gal4/YAP UAS-luciferase luminescence; in the data active = inhibition above about 32%;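 also: 0% = median of test compound wells and 100% = reference inhibitor wells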
GPR151 ag = human GPR151 activation | AID 1508602 | PathHunter beta-arrestin GPR151 cells, luminescence | 650,000 tested, 1% active | activation, % at 11.2 µM; in the data active = activation above about 4.9%;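 also: 0% = median of compound wells and 100% = cells with positive control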
Target sequence (Q8TDV0 whole entry, looked up): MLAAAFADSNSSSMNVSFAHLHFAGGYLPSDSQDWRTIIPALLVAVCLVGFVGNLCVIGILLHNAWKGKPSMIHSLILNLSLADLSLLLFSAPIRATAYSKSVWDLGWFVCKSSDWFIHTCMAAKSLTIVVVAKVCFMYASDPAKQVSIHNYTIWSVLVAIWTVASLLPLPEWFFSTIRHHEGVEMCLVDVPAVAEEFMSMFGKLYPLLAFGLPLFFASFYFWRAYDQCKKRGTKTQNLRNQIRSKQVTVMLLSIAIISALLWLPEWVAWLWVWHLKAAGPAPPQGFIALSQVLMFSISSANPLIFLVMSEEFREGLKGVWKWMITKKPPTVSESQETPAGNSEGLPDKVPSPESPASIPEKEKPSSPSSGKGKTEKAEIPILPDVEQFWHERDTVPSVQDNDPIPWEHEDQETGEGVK
MITF inh = human MITF inhibition, primary screen | O75030 | AlphaScreen MITF homodimerization, bead proximity signal | inhibition, % at 2.6 µM | 650,000 tested, 0.91% active; in the data active = inhibition above about 50%;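 also: 0% = vehicle wells with protein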
MITF confirm = human MITF inhibition, confirmation. shares compounds with MITF inh. AlphaScreen MITF homodimerization, biotin/His-MITF beads. inhibition, % at 2.6 µM. 4,700 tested, 16% active. AID 1259372;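 active = inhibition above a cutoff derived from the DMSO control wells, cut at about 28% in these data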;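 also: 0% = MITF dimer wells with DMSO only; inhibitors lower the bead chemiluminescence by keeping MITF from dimerizing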
AlphaScreen DR = counter-screen: compounds optically interfering with AlphaScreen. AlphaScreen optical interference counterscreen, cell-free. IC50, µM. 480 tested, 6% active. shares compounds with MITF inh. AID 1259373; call rule not given here
AS interf ctr = AlphaScreen optical interference, counter-screen; shares compounds with MITF inh; LysRS AlphaScreen counterscreen, signal interference, triplicate; inhibition, % at 2.6 µM; 4,700 tested, 7.6% active;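 active = inhibition above a cutoff derived from the DMSO control wells, cut at about 30% in these data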
The depositor's hits bear a star.

How did O=[N+]([O-])c1ccc(N2CCN(c3ncnc4c3c(-c3ccccc3)cn4-c3ccccc3)CC2)cc1 do in these assays?
FBW7 act: -0.1; TEAD-YAP block: 6.0; GPR151 ag: -0.6; MITF inh: -1.7

Results for O=c1cc(Nc2ccc3c(c2)OCCO3)[nH]c(=O)n1-c1ccc(Cl)cc1 ?
FBW7 act: -0.3; TEAD-YAP block: -4.8; GPR151 ag: -0.3; MITF inh: -2.8

What do the screens show for `CCc1nc(NCCCCCO)c2nnn(Cc3ccccc3F)c2n1`?
FBW7 act: 0.1; TEAD-YAP block: 11.9; GPR151 ag: 1.2; MITF inh: 58.9*; MITF confirm: 5.7; AS interf ctr: 15.1

Results for O=C(c1csc(Nc2cccc3ccccc23)n1)N1CCCC1 ?
FBW7 act: 0.7; TEAD-YAP block: 8.3; GPR151 ag: -0.9; MITF inh: 77.4*; MITF confirm: -4.6; AS interf ctr: 13.0

What do the screens show for `CCOC(=O)c1cnc2ccc(OC)cc2c1Nc1ccccc1C`?
FBW7 act: 0.0; TEAD-YAP block: -4.5; GPR151 ag: -0.1; MITF inh: 2.9

How did Cc1cccc(NC(=O)C(=O)NCCCOC(C)C)c1C do in these assays?
FBW7 act: 0.2; TEAD-YAP block: 0.2; GPR151 ag: -0.6; MITF inh: -6.2

How did CCOc1ccc(C(=O)Nc2ccc(-c3nc4ccc(C)cc4s3)cc2)cc1Cl do in these assays?
FBW7 act: 0.2; TEAD-YAP block: -0.2; GPR151 ag: -0.5; MITF inh: -11.6

Results for CC1(C)CC(=O)c2sc(NC(=O)Cc3ccccc3[N+](=O)[O-])nc2C1 ?
FBW7 act: 0.0; TEAD-YAP block: -0.5; GPR151 ag: 2.4; MITF inh: 7.1

What do the screens show for `Cc1nc(N2CCCCC2)c2ccsc2n1`?
FBW7 act: -0.2; TEAD-YAP block: -0.9; GPR151 ag: 1.9; MITF inh: 91.5*; MITF confirm: 1.1; AS interf ctr: -3.9

What do the screens show for `Nc1cccc(N2C(=O)c3cc(S(=O)O)cc4c(N)c(S(=O)O)cc(c34)C2=O)c1`?
FBW7 act: -0.2; TEAD-YAP block: 3.7; GPR151 ag: 0.6; MITF inh: 57.7*; MITF confirm: 79.3*; AlphaScreen DR: >6.48; AS interf ctr: 8.4

What do the screens show for `COc1ccc(CN2CCN(Cc3ccco3)CC2)cc1Br`?
FBW7 act: -0.2; TEAD-YAP block: 1.9; GPR151 ag: -0.3; MITF inh: 72.3*; MITF confirm: 12.1; AS interf ctr: 15.8

Results for Cc1ccc(C)c(N2C(=O)CN(S(C)(=O)=O)CC2(C)C(=O)NC2CCCCCC2)c1 (stereo unspecified) ?
FBW7 act: 0.1; TEAD-YAP block: 2.6; GPR151 ag: -0.4; MITF inh: 11.7

What do the screens show for `CCOC(c1ccccc1)c1ccc2c(c1)CN(C(=O)Cc1c(C)noc1C)CCO2` (stereo unspecified)?
FBW7 act: 0.5; TEAD-YAP block: -3.9; GPR151 ag: -0.6; MITF inh: 74.9*; MITF confirm: -4.9; AS interf ctr: -3.6

How did Cc1sc2ncnc(NCC(c3ccco3)N(C)C)c2c1C (stereo unspecified) do in these assays?
FBW7 act: 0.2; TEAD-YAP block: -9.2; GPR151 ag: -1.1; MITF inh: 61.7*; MITF confirm: 13.0; AS interf ctr: 13.6

How did Cc1cc(N)c(O)c2ncccc12 do in these assays?
FBW7 act: -0.4; TEAD-YAP block: 5.9; GPR151 ag: 0.0; MITF inh: 81.0*; MITF confirm: 103.9*; AS interf ctr: 100.6*

How did Cc1ccc(CN2CCNC(=O)C2CC(=O)N2CCCN(Cc3cccs3)CC2)o1 (stereo unspecified) do in these assays?
FBW7 act: 0.2; TEAD-YAP block: 9.1; GPR151 ag: -0.9; MITF inh: 2.9

Results for CC(C)n1cnc2c(NC3CCN(Cc4ccccc4)CC3)nc(-c3ccc(N4CCN(C)CC4)cc3)nc21 ?
FBW7 act: -0.2; TEAD-YAP block: 27.6; GPR151 ag: 0.1; MITF inh: 1.0

How did Cc1onc(-c2ccccc2Cl)c1C(=O)Nc1cccc2ccc(-n3ccnc3)nc12 do in these assays?
FBW7 act: -0.2; TEAD-YAP block: 18.9; GPR151 ag: 2.5; MITF inh: -1.8

What do the screens show for `CCN(CC)CCN(C)Cc1ccc(F)cc1F`?
FBW7 act: 0.0; TEAD-YAP block: 6.9; GPR151 ag: 0.4; MITF inh: 56.7*; MITF confirm: -2.4; AS interf ctr: -5.6

How did CCN1C(=O)/C(=C/c2ccco2)S/C1=N/S(=O)(=O)c1ccc(C)cc1 do in these assays?
FBW7 act: 0.1; TEAD-YAP block: -3.5; GPR151 ag: 0.4; MITF inh: 52.9*; MITF confirm: 9.8; AS interf ctr: 5.3

Results for COc1cccc(CN2CCN(Cc3ccc(OC)c(Br)c3)CC2)c1 ?
FBW7 act: -0.1; TEAD-YAP block: 1.9; GPR151 ag: 0.0; MITF inh: 65.6*; MITF confirm: 13.5; AS interf ctr: 9.2

Results for O=C1c2cccc3cccc(c23)C(=O)N1CCN1CCOCC1 ?
FBW7 act: 0.6; TEAD-YAP block: -10.4; GPR151 ag: -0.7; MITF inh: 21.3

Results for CC[C@H](C)[C@@H]1NC(=O)[C@H]2CN(C(=O)NC3CCCCC3)CCN2C1=O ?
FBW7 act: -0.5; TEAD-YAP block: -0.4; GPR151 ag: 2.2; MITF inh: 73.5*; MITF confirm: 69.9*; AlphaScreen DR: >6.48; AS interf ctr: -10.8

What do the screens show for `CC(NC(=O)Cc1ccc(F)cc1)c1ccccc1` (stereo unspecified)?
FBW7 act: 0.2; TEAD-YAP block: -4.1; GPR151 ag: 2.7; MITF inh: -6.7

Results for Clc1ccccc1CN1CCN(Cc2cccnc2)CC1 ?
FBW7 act: -0.2; TEAD-YAP block: -3.4; GPR151 ag: -0.6; MITF inh: 82.6*; MITF confirm: 9.6; AS interf ctr: 12.3

What do the screens show for `Cc1[nH]c2c(C(=O)NN)cccc2c1C`?
FBW7 act: 0.1; TEAD-YAP block: 7.7; GPR151 ag: 1.7; MITF inh: 1.4

What do the screens show for `CCN(CC)C(=O)C1CCCN(Cc2ccc3c(c2)CN(Cc2ccsc2)CCO3)C1` (stereo unspecified)?
FBW7 act: -0.2; TEAD-YAP block: -7.4; GPR151 ag: 2.2; MITF inh: 3.8

Results for Cc1ccc(/[N+]([O-])=C/c2ccc(OC(F)F)cc2)cc1 ?
FBW7 act: 0.0; TEAD-YAP block: -41.8; GPR151 ag: -1.2; MITF inh: 18.9

What do the screens show for `O=C1N[C@@H](CSCc2ccccc2)C(=O)N2CCN(C(=O)NCc3ccccc3)C[C@H]12`?
FBW7 act: 0.1; TEAD-YAP block: 11.0; GPR151 ag: -1.0; MITF inh: 80.3*; MITF confirm: 73.3*; AlphaScreen DR: >6.48; AS interf ctr: -14.0
